Data on 37 compounds can be found in PubChem BioAssay (NCATS).

SMILES strings stand for the structures. Where “and” joins values, the source holds several entries; their conditions need not be identical. Equal values may be shown once. Records with an inconclusive call do not appear. Values without a mark were called inactive. Calls of active or inactive are those of the source. Unless noted, calls come from the whole dose curve; as a rule, active = well fitted curve in the direction sought with a large enough effect; inconclusive = small, poorly fitted or top-dose-only effect, or another doubt; inactive = no such curve, though single readings can be large; an effect the other way counts as inactive or inconclusive.

Cytochrome P450 2D6 (Homo sapiens), sequence (P10635 whole entry, looked up): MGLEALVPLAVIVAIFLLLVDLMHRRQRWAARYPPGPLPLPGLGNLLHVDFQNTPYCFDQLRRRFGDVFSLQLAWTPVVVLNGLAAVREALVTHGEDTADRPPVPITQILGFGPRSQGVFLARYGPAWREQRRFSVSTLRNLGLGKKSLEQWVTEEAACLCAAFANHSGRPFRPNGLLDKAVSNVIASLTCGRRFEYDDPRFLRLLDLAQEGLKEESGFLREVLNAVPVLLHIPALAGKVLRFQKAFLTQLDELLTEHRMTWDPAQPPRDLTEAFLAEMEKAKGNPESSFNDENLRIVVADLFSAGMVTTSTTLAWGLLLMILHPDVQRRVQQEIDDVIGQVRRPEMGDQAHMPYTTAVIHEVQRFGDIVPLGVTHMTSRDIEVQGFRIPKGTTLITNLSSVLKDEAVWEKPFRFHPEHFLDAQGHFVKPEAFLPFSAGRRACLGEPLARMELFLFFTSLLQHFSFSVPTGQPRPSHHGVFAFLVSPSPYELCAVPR

The target of one assay is Calcium and integrin-binding protein 1 (Homo sapiens) (UniProt Q99828). The experiment in a line: Primary qHTS for Identification of Calcium Integrin Binding Protein 1 (CIB1) Competitor (AID 1508620).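 For activity change, negative = inhibition: GST tagged CIB1 binding a fluorescein labelled alphaIIb integrin peptide tracer; top concentration of the series differs between compounds; % is set by controls: 0 for no effect and ±100 for the full control effect.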 Note: potency is the fitted concentration of half-maximal effect. The conditions noted are these: CIB1-GST / FITC-alphaIIb peptide fluorescence polarization; series mostly up to 114 µM; activity change, negative = inhibition: at the top concentration. In a few lines: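 Fluorescence polarization competition: CIB1-GST (1 uM final) preincubated with compound 15 min at room temperature, then FITC-labeled alphaIIb peptide (100 nM final) added for another 15 min. Polarization read at Ex 480/Em 540.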
Calcium and integrin-binding protein 1 (Homo sapiens), sequence (Q99828 whole entry, looked up): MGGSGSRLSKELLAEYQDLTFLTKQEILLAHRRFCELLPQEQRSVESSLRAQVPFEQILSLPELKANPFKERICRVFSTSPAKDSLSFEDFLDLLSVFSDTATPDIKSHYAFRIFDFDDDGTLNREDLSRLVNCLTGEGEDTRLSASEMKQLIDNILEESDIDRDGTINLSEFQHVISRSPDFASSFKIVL
(In general: qHTS replaces the single test concentration by a dilution series.)
For `CO[C@H]1C=CO[C@@]2(C)Oc3c(C)c(O)c4c(O)c(c(/C=N/N5CCN(C)CC5)c(O)c4c3C2=O)NC(=O)/C(C)=C\C=C[C@H](C)[C@H](O)[C@@H](C)[C@@H](O)[C@@H](C)[C@H](OC(C)=O)[C@@H]1C`, the “activity change, negative = inhibition” value is -3.62%.

Regarding `Oc1ccccc1C=NCc1ccccc1`, the “activity change, negative = inhibition” value was -3.39%.

With `Nc1ccc(S(=O)(=O)Nc2cnc3ccccc3n2)cc1`, the “activity change, negative = inhibition” value was -1.92%.

Turning to `O=C(NC1CCN(CCc2c[nH]c3ccccc23)CC1)c1ccccc1`, the “activity change, negative = inhibition” value was 1.99%.

For the compound `CCCCCCCCCCC[C@@H](C[C@@H]1OC(=O)[C@H]1CCCCCC)OC(=O)[C@H](CC(C)C)NC=O`, the “activity change, negative = inhibition” value was 1.53%.

As to `CCCCc1cc2ccccc2c(OCCN(C)C)n1`, the “activity change, negative = inhibition” value is 2.47%.

Take `CCc1nn(CCCN2CCN(c3cccc(Cl)c3)CC2)c(=O)n1CCOc1ccccc1`: the “activity change, negative = inhibition” value was -3.31%.

With `Oc1ccc(Cl)cc1Cc1cc(Cl)ccc1O`, the Potency was 79.4 µM (active).

On to `O=C1[C@H](CC[C@H](O)c2ccc(F)cc2)[C@@H](c2ccc(O)cc2)N1c1ccc(F)cc1`, for which the Potency entry was “inactive”.

For the compound `CCCCCCCCCCCCOCCOCCOCCOCCOCCOCCOCCOCCOCCO`, the “activity change, negative = inhibition” value was -4.66%.

Take `O=C(Nc1ccccc1)OCC(CN1CCCCC1)OC(=O)Nc1ccccc1` (stereo not drawn): the “activity change, negative = inhibition” value is -0.426%.

For `Cc1ccc(O)c([C@H](CCN(C(C)C)C(C)C)c2ccccc2)c1`, the “activity change, negative = inhibition” value was 0.614%.

For `CC(=O)NO`, the “activity change, negative = inhibition” value is 4%.

For `Cc1ccc2c(Br)cc(Br)c(O)c2n1`, the “activity change, negative = inhibition” value was -10.5%.

Test system in another assay: not listed separately
Description: Primary qHTS for small molecule stabilizers of the endoplasmic reticulum resident proteome: Secreted ER Calcium Modulated Protein (SERCaMP) assay (AID 1508630). Note: % is set by controls: 0 for no effect and ±100 for the full control effect. The note with it: SH-SY5Y GLuc-SERCaMP (Gaussia luciferase released on ER calcium loss) secretion, thapsigargin, luminescence; series mostly up to 38.4 µM; activity change, negative = inhibition: at the top concentration. In a few lines: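 The SH-SY5Y reporter protocol was run at 3 concentrations up to 38.3 uM (primary) or 11 concentrations (follow-up): 16 h compound, 100 nM thapsigargin for 4 h, then extracellular luciferase luminescence.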
With `C#C[C@]1(O)CC[C@H]2[C@@H]3CCC4=Cc5oncc5C[C@]4(C)[C@H]3CC[C@@]21C`, the “activity change, negative = inhibition” value is -5.27%.

On to `NC(N)=NCc1cccc(I)c1`, for which the “activity change, negative = inhibition” value is -29.5%.

With `CC(C)=CCOc1ccc(/C=C/C(=O)c2ccc(OCC=C(C)C)cc2OCC(=O)O)cc1`, the “activity change, negative = inhibition” value was 26.3%.

Take `CCc1oc2ccccc2c1C(=O)c1cc(Br)c(O)c(Br)c1`: the Potency entry is “inactive”.

As to `CC(=O)Nc1ccc(OCC(O)CNC(C)C)cc1` (stereo not drawn), the “activity change, negative = inhibition” value was -5.11%.

Regarding `CCc1oc2ccccc2c1C(=O)c1cc(I)c(O)c(I)c1`, the “activity change, negative = inhibition” value was 3.39%.

On to `OC1C(O)C(O)C(O)C(O)C1O` (stereo not drawn), for which the “activity change, negative = inhibition” value was 25.9%.

`CCCCCCCCCCCCCCC[C@H](O)[C@@H](N)CO`: the activity change, negative = inhibition is -27.1% [at 3.88 µM].

With `CN=C(N)NCCC[C@H](N)C(=O)O`, the “activity change, negative = inhibition” value is -9.24%.

Consider `CCOC(=O)[C@H](CCc1ccccc1)N[C@@H](C)C(=O)N1[C@H](C(=O)O)C[C@H]2CCCC[C@@H]21`, for which the “activity change, negative = inhibition” value is 4.19%.

As for `C=C1c2cccc(O)c2C(O)=C2C(=O)[C@]3(O)C(O)=C(C(N)=O)C(=O)[C@@H](N(C)C)[C@@H]3[C@@H](O)[C@H]12`, the “activity change, negative = inhibition” value is -15.8%.

In the case of `Oc1c(Cl)cc(Cl)c(Cl)c1Cc1c(O)c(Cl)cc(Cl)c1Cl`, the “activity change, negative = inhibition” value was -29.9%.

Turning to `CN1CCc2cccc3c2[C@H]1Cc1ccc(O)c(O)c1-3`, the “activity change, negative = inhibition” value was -25.1%.

With `CC(=O)O[C@]1(C(C)=O)CC[C@H]2[C@@H]3C=C(C)C4=CC(=O)CC[C@]4(C)[C@H]3CC[C@@]21C`, the “activity change, negative = inhibition” value is 20.1%.

As for `CCOc1ccc(NC(C)=O)cc1`, the “activity change, negative = inhibition” value was -7.04%.

On to `O=C(N/N=C/c1ccc([N+](=O)[O-])o1)c1ccc(O)cc1`, for which the “activity change, negative = inhibition” value is 32.2%.

As for `COc1ccc(C(=O)c2ccccc2O)c(O)c1`, the “activity change, negative = inhibition” value is -13.3%.

For the compound `C[C@H]1[C@H]2CC[C@H]3[C@@H]4CC=C5C[C@@H](N(C)C)CC[C@]5(C)[C@H]4CC[C@]23CN1C`, the “activity change, negative = inhibition” value is -15.1%.

Test system in a further assay: not listed separately
The experiment in a line: A High-Content qHTS Against Drug Library for the Identification of Small Molecules that Inhibit DYT1 Early Onset Primary Dystonia-Associated Cell Pathology (AID 1645839; calls by dose curve; note: potency is the fitted concentration of half-maximal effect). The note with it: HEK293 Flp-In EGFP-delE TorsinA, punctate imaging, 48 h; series mostly up to 46.1 µM; % pathology change, negative = correction: at the top concentration. In a few lines:
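Induced EGFP-delE TorsinA cells are imaged after 48 h of compound treatment. Punctate fusion-protein distribution gives the %pathology value, while nuclei counts flag toxicity. Wild-type EGFP-hTOR1A cells define the normal pattern.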
Turning to `Oc1ccccc1C=NCc1ccccc1`, the “% pathology change, negative = correction” value (“% pathology change” for short) was 1.65%.

On to `CN1CCN(CCC(=O)N2c3ccccc3Sc3ccc(C(F)(F)F)cc32)CC1`, for which the Potency is 3.16 µM (active).

Regarding `C=C[C@H]1CN2CC[C@H]1C[C@H]2[C@H](O)c1ccnc2ccc(OC)cc12`, the “% pathology change” value is -14.8%.

Turning to `CCCCN=C(N)N=C(N)N`, the “% pathology change” value was -2.76%.

For the compound `CC(=O)Nc1ccc(OCC(O)CNC(C)C)cc1` (stereo not drawn), the “% pathology change” value is 7.07%.

Consider `CCCCCCCCCCCCCCCC(=O)O`, for which the “% pathology change” value is 2.18%.

For `OC1C(O)C(O)C(O)C(O)C1O` (stereo not drawn), the “% pathology change” value is 4.39%.

In the case of `C=C1c2cccc(O)c2C(O)=C2C(=O)[C@]3(O)C(O)=C(C(N)=O)C(=O)[C@@H](N(C)C)[C@@H]3[C@@H](O)[C@H]12`, the “% pathology change” value was -1.29%.

Take `C=C[C@H]1CN2CC[C@H]1C[C@@H]2[C@@H](O)c1ccnc2ccc(OC)cc12`: the “% pathology change” value is -15.2%.

On to `CC(=O)O[C@]1(C(C)=O)CC[C@H]2[C@@H]3C=C(C)C4=CC(=O)CC[C@]4(C)[C@H]3CC[C@@]21C`, for which the “% pathology change” value was 7.3%.

Take `CC(=O)NO`: the “% pathology change” value is 7.53%.

In the case of `CCOc1ccc(NC(C)=O)cc1`, the “% pathology change” value is 3.56%.

Consider `COc1ccc(C(=O)c2ccccc2O)c(O)c1`, for which the “% pathology change” value was -22.2%.

With `C[C@H]1[C@H]2CC[C@H]3[C@@H]4CC=C5C[C@@H](N(C)C)CC[C@]5(C)[C@H]4CC[C@]23CN1C`, the “% pathology change” value was 9.07%.

Another assay addresses Cytochrome P450 2D6 (Homo sapiens) (UniProt P10635). Description: Cytochrome P450 family 2 subfamily D member 6 (CYP2D6) small molecule antagonists: luciferase biochemical (cell-free) qHTS assay (AID 1645840; active = well fitted curve in the direction sought with a large enough effect in the repeat runs; an effect the other way counts as inactive or inconclusive; note: nearly all actives have a fitted effect of over 55% in size; note: potency is the fitted concentration of half-maximal effect; for activity change, negative = inhibition: % is set by controls: 0 for no effect and ±100 for the full control effect). The note with it: P450-Glo CYP2D6 enzyme, luciferin luminescence, 1 h; series mostly up to 57.4 µM; activity change, negative = inhibition: at the top concentration. In outline: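 P450-Glo CYP2D6 system: proluciferin substrate converted by enzyme to luciferin, read by luminescence proportional to activity. Enzyme-substrate mix with compound 10 min at room temperature, then NADPH regeneration 1 h before detection reagent.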
On to `CO[C@H]1C=CO[C@@]2(C)Oc3c(C)c(O)c4c(O)c(c(/C=N/N5CCN(C)CC5)c(O)c4c3C2=O)NC(=O)/C(C)=C\C=C[C@H](C)[C@H](O)[C@@H](C)[C@@H](O)[C@@H](C)[C@H](OC(C)=O)[C@@H]1C`, for which the “activity change, negative = inhibition” value was -5.51%.

Turning to `CN1CCN(CCC(=O)N2c3ccccc3Sc3ccc(C(F)(F)F)cc32)CC1`, the Potency was 0.0347 µM (active).

With `Nc1ccc(S(=O)(=O)Nc2cnc3ccccc3n2)cc1`, the “activity change, negative = inhibition” value was -14.4%.

`O=C(NC1CCN(CCc2c[nH]c3ccccc23)CC1)c1ccccc1`: the Potency was 1.23 µM (active).

On to `CCCCCCCCCCC[C@@H](C[C@@H]1OC(=O)[C@H]1CCCCCC)OC(=O)[C@H](CC(C)C)NC=O`, for which the “activity change, negative = inhibition” value was 10.3%.

As to `CCCCc1cc2ccccc2c(OCCN(C)C)n1`, the Potency is 2.19 µM (active).

Consider `CC(=O)Nc1ccc(OCC(O)CNC(C)C)cc1` (stereo not drawn), for which the “activity change, negative = inhibition” value is 4.95%.

Turning to `CCCCCCCCCCCCCCCC(=O)O`, the “activity change, negative = inhibition” value is 15.6%.

In the case of `CCc1nn(CCCN2CCN(c3cccc(Cl)c3)CC2)c(=O)n1CCOc1ccccc1`, the Potency was 0.977 µM (active).

As for `OC1C(O)C(O)C(O)C(O)C1O` (stereo not drawn), the “activity change, negative = inhibition” value is 8.58%.

For `CCCCCCCCCCCCCCC[C@H](O)[C@@H](N)CO`, the Potency is 9.77 µM (active).

Turning to `Oc1ccc(Cl)cc1Cc1cc(Cl)ccc1O`, the Potency was 27.5 µM (active).

Consider `O=C1[C@H](CC[C@H](O)c2ccc(F)cc2)[C@@H](c2ccc(O)cc2)N1c1ccc(F)cc1`, for which the Potency is 15.5 µM (active) and 9.52 µM (active).

Consider `CCCCCCCCCCCCOCCOCCOCCOCCOCCOCCOCCOCCOCCO`, for which the Potency was 12.3 µM (active).

Take `O=C(Nc1ccccc1)OCC(CN1CCCCC1)OC(=O)Nc1ccccc1` (stereo not drawn): the Potency was 0.155 µM (active).

As for `Oc1c(Cl)cc(Cl)c(Cl)c1Cc1c(O)c(Cl)cc(Cl)c1Cl`, the Potency was 13.8 µM (active).

As for `Cc1ccc(O)c([C@H](CCN(C(C)C)C(C)C)c2ccccc2)c1`, the Potency is 2.45 µM (active) and 2.13 µM (active).

For the compound `CC(=O)O[C@]1(C(C)=O)CC[C@H]2[C@@H]3C=C(C)C4=CC(=O)CC[C@]4(C)[C@H]3CC[C@@]21C`, the “activity change, negative = inhibition” value was 0.138%.

Consider `Cc1ccc2c(Br)cc(Br)c(O)c2n1`, for which the “activity change, negative = inhibition” value was 12.4%.

`CCOc1ccc(NC(C)=O)cc1`: the “activity change, negative = inhibition” value is -7.18%.

With `O=C(N/N=C/c1ccc([N+](=O)[O-])o1)c1ccc(O)cc1`, the Potency is 3.89 µM (active).

As to `C[C@H]1[C@H]2CC[C@H]3[C@@H]4CC=C5C[C@@H](N(C)C)CC[C@]5(C)[C@H]4CC[C@]23CN1C`, the “activity change, negative = inhibition” value is 8.36%.
